Screening results from PubChem BioAssay.
The list is not random: actives were taken first. Their share in the collection is about 7.9%.
Lassa entry inh – qHTS for Inhibitors of binding or entry into cells for Lassa Virus; Lassa virus pseudotype entry inhibition, cell reporter; Potency, µM (highest dose often 37.9 µM), for inactives: at the top dose activity change, negative = inhibition, usual class: inhibitors; 300,000 tested, 1.2% active; AID 540256, 2011; calls by dose curve; tested in HEK293 cells; note: potency is the fitted concentration of half-maximal effect; nearly all actives have a fitted effect of over 50% in size
MARV entry inh – qHTS for inhibitors of binding or entry into cells for Marburg Virus; Marburg virus pseudotyped entry inhibition, cell reporter; Potency, µM (titrated, usually from 37.8 µM), for inactives: at the top dose activity change, negative = inhibition, actives largely listed as inhibitors; 300,000 tested, 1.8% active; calls by dose curve; tested in HEK293 cells; note: potency is the fitted concentration of half-maximal effect
HCMV inh – qHTS Assay for inhibitors of the human cytomegalovirus (HCMV); activity change, negative = inhibition, % at 57.5 µM; 410,000 tested, 4.5% active; AID 1259415, 2018; HFF cells, HCMV-luciferase reporter, 72 h; active compounds read low; in the data active = activity change below about -60%; inconclusive = no clear call, values can overlap the other calls; inactive = above about -39%
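HFF cells seeded 16 h at 37C, treated with compounds, infected with luciferase-reporter HCMV at MOI 1 PFU/cell; luciferase read at 72 h post infection, normalized to buffer-only and Salinomycin controls.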
HCV inh – qHTS Assay for Inhibitors of Hepatitis C Virus (HCV). 340,000 tested, 3.4% active. Huh7.5.1 HCVcc-Cre infection, luciferase reporter, 44 h. Potency, µM (doses to about 41.8 µM), for the others: at the top dose activity change, negative = inhibition, actives largely listed as inhibitors; active = well fitted inhibition curve with a large enough effect; inconclusive = small, poorly fitted or top-dose-only effect, or another doubt; inactive = no such curve, though single readings can be large or run the other way; note: potency is the fitted concentration of half-maximal effect
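Cells seeded at 1,000/well and cultured 4 h, then compounds added followed by HCVcc-Cre virus (~0.5 moi). After 44 h further culture, luciferase substrate was added, plates held 15 min at room temperature, and luminescence read for 15 sec.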
FMDV inh – High Throughput Screening for Foot and Mouth Disease Virus Antivirals | FMDV antiviral cell-based qHTS | Potency, µM (top dose mostly 57.9 µM), for inactives: at the top dose activity change, negative = inhibition, actives largely listed as inhibitors | 410,000 tested, 1.2% active | AID 1159524, 2015; calls by dose curve; tested in HEK293T cells; note: read-out not given here; potency is the fitted concentration of half-maximal effect; nearly all actives have a fitted effect of over 45% in size
* = called active by the depositor; ? = inconclusive; . = not tested or not shown; [ ] = dose if it differs, or a comment. % is set by controls: 0 for no effect and ±100 for the full control effect.

SMILES	Lassa entry inh	MARV entry inh	HCMV inh	HCV inh	FMDV inh
FC(F)(F)c1nnc2c(Sc3ccccc3)nc3ccccc3n12	-1%	-5%	-101*	?	31%
CCOC(=O)c1c(C)[nH]c(C)c1S(=O)(=O)NCC(=O)N1CCN(c2cc(Cl)ccc2C)CC1	?	.	-21	.	-23%
CCc1nc2ccccc2c(C(=O)OCC(=O)Nc2ccc(S(=O)(=O)N3CCOCC3)cc2)c1C	?	?	-32	11µM*	?
CCOC(=O)c1c(NC(=O)c2nn(CC)cc2Br)c(C#N)nn1-c1ccccc1	-27%[14.3 µM]	?	-21	11µM*	-22%
CCN1C(=O)[C@H]2[C@H]3CN=C(SC)N3[C@@](Cc3ccccc3)(C(=O)OC)[C@H]2C1=O	.	.	-1	0.56µM*	-7%
COC(=O)C1CCN(Cc2ccc3c(c2)CN(C(=O)c2cc(C)nc(C)n2)CCO3)CC1	.	.	.	.	5%
CC(=O)c1cccc(NC(=O)Nc2ccc3c(c2)N(C)C(=O)CS3)c1	-23%	-31%	?	3.2µM*	?
OC1CCC(Nc2nccc3[nH]c(-c4cccc(C(F)(F)F)c4)nc23)CC1 (stereo not drawn)	.	.	4	.	.
Cc1ccc2[nH]c3c(NCCN4CCOCC4)ncnc3c2c1	?	1%	-23	-25%	60%
CCCCNC(=O)C1CCC(CNS(=O)(=O)c2ccc(Cl)cc2)CC1 (stereo not drawn)	25%[46.1 µM]	.	-7	.	-1%
Cc1cc(C)nc(NC(=O)/C=C/c2cccs2)c1	10%	?	116	?	.
C=CCn1c(SCC(=O)c2ccccc2)nnc1-c1cc2ccccc2o1	-26%	?	?	?	40µM*
FC(F)Sc1ccc(N=C2NN=C(c3ccc4c(c3)OCCO4)CS2)cc1	?	?	2	10µM*	-7%
Cc1noc(/C=C/c2cccs2)c1S(=O)(=O)N1CCC(C(=O)NCCCN2CCC(C)CC2)CC1	.	.	-2	11µM*	-13%
Cn1c(SCC(=O)N2CCN(c3cccc(Cl)c3)CC2)nnc1-c1ccncc1	-18%	-26%	-67*	?	?
c1csc(CNc2ncncc2-c2ccoc2)c1	.	.	.	.	-3%
Clc1ccc(OCc2nnc(SCc3nc4ccccc4[nH]3)n2Cc2ccco2)cc1	?	?	-80*	10µM*	?
Cc1cc(-c2nc3ncccc3o2)ccc1NC(=O)COc1cc(C)c(Cl)c(C)c1	-3%[46.1 µM]	9%[46.1 µM]	2	.	-5%
CCCCC[n+]1ccn(C2=C([O-])c3ccccc3C(=O)/C2=N\S(=O)(=O)c2ccccc2)c1	?	22µM*	-77*	?	?
O=C1OCCN1C(=O)[C@H]1[C@H](c2ccc([N+](=O)[O-])cc2)C(c2ccc(F)cc2)=NN1c1ccccc1	.	.	1	?	?
CCn1cc([N+](=O)[O-])c(C(=O)Nc2ccn(C34CC5CC(CC(C5)C3)C4)n2)n1	2%	?	-32	10%	-22%
COCCNC(=S)N1CCN(c2nc(-c3cccc(OC)c3)cs2)CC1	1%[46.1 µM]	?	-1	13µM*	-1%
Cc1ccc(NC(=O)c2ccccc2Br)c(C(=O)c2ccccc2)c1	-18%[46.1 µM]	.	-31	.	1%
Cc1ccc(S(=O)(=O)N2CCCCC2)cc1NC(=O)Nc1ccc(Cl)cc1Cl	.	.	10	-2%	?
O=C(C[C@@H]1NS(=O)(=O)OC2CCCCC21)c1ccccc1 (stereo partly drawn)	.	.	-20	0.28µM*	17%
SMILES	Lassa entry inh	MARV entry inh	HCMV inh	HCV inh	FMDV inh
CC1Cc2ccccc2N1C(=O)CSc1nc2cc3c(cc2cc1C#N)OCO3 (stereo not drawn)	-11%	7%	-17	?	-7%
Cc1cc(C)c(S(=O)(=O)c2cccc(Br)c2C)c(Cl)n1	4%[46.1 µM]	15%[46.1 µM]	-21	6%	-18%
CN1C(=O)C(C2(O)C(=O)N(Cc3ccccc3)c3ccccc32)c2ccccc21 (stereo not drawn)	.	.	-11	.	.
O=C(Nc1ccccc1C(=O)Nc1ccccc1C(=O)O)c1ccccc1	?	?	-60*	-28%	0%
COc1ccc(NC(=O)Cn2ccn(-c3ccc(F)c(F)c3)c(=O)c2=O)cc1Cl	?	.	46	.	-22%
CCNC(=O)N1CCC(c2nc3ccccc3s2)CC1	4%[46.1 µM]	24%[46.1 µM]	-6	-24%	-7%
CC1=NN(c2nc(N)nc(/C(C#N)=C/c3ccc([N+](=O)[O-])o3)n2)C(C)(C)C1	-1%	?	32	8.9µM*	?
COc1ccc(NS(=O)(=O)c2ccc(C(=O)N3CCN(Cc4ccccc4)CC3)cc2)cc1	.	.	-31	11µM*	?
Cc1[nH]n(C(N)=S)c(=O)c1N=Nc1ccc(Br)cc1	.	.	67	-14%	8%
Cc1ccc(C)c(C2NC(=O)c3ccccc3N2)c1 (stereo not drawn)	.	.	-68*	-6%	2%
COc1ccc(N2CCN(C(=O)c3ccc(NS(=O)(=O)c4ccccc4)cc3)CC2)cc1	4%	?	-34	-18%	-9%
CCc1c(-c2cccc(OC)c2)ncn1Cc1cccc(-c2ccccc2)c1	.	.	?	.	32µM*
CC(=O)OC[C@H]1O[C@H](CCON=C(C)CCN2CCCc3nc(C)c(C)cc32)C=C[C@H]1OC(C)=O	.	-28%[14.2 µM]	.	.	.
O=C(O)c1cccnc1C(=O)O	38%	?	.	0.71µM*	-13%
COc1ccc2c(c1OC)CN1CCc3cc4c(cc3[C@H]1C2)OCO4	.	.	.	11µM*	?
Cc1cc(Cl)ccc1OCC(=O)Nc1c(Cl)ccc2nsnc12	-15%[46.1 µM]	15%[46.1 µM]	?	.	?
COc1cc(Cl)c(C)cc1NC(=O)Cn1c(C)c2cnn(-c3ccccc3)c(=O)c2c1C	7%[46.1 µM]	-2%[46.1 µM]	3	.	-2%
COC(=O)[C@@]1(Sc2ccc(OC)cc2)CC(=O)N[C@@H]1c1ccc(OC(C)C)c(OC)c1	.	.	-5	.	.
COc1ccc(NC(=O)c2ccc(-n3nc(C)cc3C)cc2)cc1OC	0%	-1%	18	7.1µM*	3%
Cc1ccc(C)c(Nc2nc(-c3ccncc3)nc3ccccc23)c1	.	.	-2	11µM*	?
Cc1ccc2nc(N=C(N)N)nc(C)c2c1	-13%	?	-89*	7.1µM*	?
CCc1ccc(/C=C2\SC(=S)N(CCCC(=O)Nc3cc(C)on3)C2=O)cc1	.	.	?	.	16µM*
COc1ccc(NC(=O)c2c(NCc3sccc3C)sc3c2CCCC3)c(OC)c1	?	.	-15	.	69%
